Screens from PubChem BioAssay.
An excerpt weighted towards active compounds, which were near 7.1% of everything screened.
ELG1 genotox = induces genotoxicity in HEK293T cells with luciferase-tagged ELG1. HEK293T ELG1-luciferase reporter, luminescence, 16 h. Potency, µM (doses to about 46 µM), without a hit: at the highest dose activity change, positive = activation, hits mostly activators. hit rate 1.3% among 330,000. AID 504466; also: % of control where 0% means no effect; nearly all actives have a fitted effect of over 60% in size
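ELG1-luciferase HEK293T cells, 2,000/well; compound pinned in; 16 hr, 37 °C, 5% CO2; ONE-Glo, 30 min RT; luminescence on CCD imager.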
ELG1 repair inh = ELG1-dependent DNA repair inhibition; hit rate 2.3% among 330,000; HEK293T ELG1-luciferase reporter, luminescence, 16 h; DNA damage induced by 5-fluorouridine; Potency, µM (series often up to 46.1 µM), for the others: top-dose activity change, negative = inhibition, hits mostly inhibitors; AID 504467; also: % is scaled to controls: 0 for no effect and ±100 for the full control effect; nearly all actives have a fitted effect of over 55% in size
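DMSO vehicle served as the neutral condition. Each well held 2,000 cells given 5-fluorouridine plus compound; after 16 hr at 37 °C/5% CO2, ONE-Glo was added and luciferase measured 30 min later.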
SW480 rereplic = DNA re-replication induction in SW480 cells; SW480 DNA re-replication, Hoechst DNA content imaging, 48 h; Potency, µM (series often up to 46.1 µM), without a hit: at the highest dose re-replication activation, usual class: activators; hit rate 1.8% among 340,000; AID 624297; also: % of control where 0% means no effect; nearly all actives have a fitted effect of over 55% in size
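Compounds, transferred as 23 nL by pin tool, were incubated with cells for 48 hr; DNA content per nucleus was then quantified by Hoechst staining and fluorescence plate imaging.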
AT treatment = potential ataxia-telangiectasia treatments restoring KAP-1 phosphorylation | F2112 A-T fibroblasts, KAP-1 phosphorylation AlphaLISA; neocarzinostatin DNA damage 30 min before lysis | hit rate 0.19% among 320,000 | Potency, µM (top dose mostly 57.5 µM), without a hit: top-dose activation, hits mostly activators; also: % of control where 0% means no effect; nearly all actives have a fitted effect of over 45% in size
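ATM-like activity read as KAP-1 phosphorylation via AlphaLISA donor/acceptor antibody pairs after lysis and 6 hr at 25C. Cells were ATM-null patient fibroblasts (F2112, hTERT), dosed 60 min, then exposed to the DSB inducer NCS for 30 min.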
p53 reactivation = re-activators of mutant p53; H1299 p53-A138V BP100-luciferase reporter, luminescence, 24 h; AID 504706; hit rate 0.063% among 320,000; Potency, µM (titrated, usually from 92.2 µM), for the others: top-dose activity change, positive = activation, actives largely listed as activators; also: % of control where 0% means no effect; nearly all actives have a fitted effect of over 45% in size
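H1299 (p53-null), stable ts p53-A138V + BP100-Luc; 1000 cells/well, Opti-MEM/10% FBS; cpd 4 pt, 1:5; 24 h, 37 deg C, 5% CO2; detection reagent 10 min RT; luminescence.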
MCF10A rerep = induces DNA re-replication in MCF 10a normal breast cells | MCF 10A DNA re-replication, Hoechst nuclear intensity, 48 h | Potency, µM (highest dose often 46.1 µM), inactives show at the highest dose activity, positive = re-replication, hits mostly activators | hit rate 2.9% among 350,000 | AID 624296; also: % of control where 0% means no effect; nearly all actives have a fitted effect of over 50% in size
* = called active by the depositor; ? = inconclusive; nt = no result shown. Calls follow the shape of the dose curve; as a rule, active = well fitted curve in the direction sought with a large enough effect; inconclusive = small, poorly fitted or top-dose-only effect, or another doubt; inactive = no such curve, though single readings can be large; an effect the other way counts as inactive or inconclusive. Potency is read from the fitted curve at half-maximal effect.

SMILES	ELG1 genotox	ELG1 repair inh	SW480 rereplic	AT treatment	p53 reactivation	MCF10A rerep
CCN1CCN(C2=C(Cl)C(=O)N(Cc3ccccc3)C2=O)CC1	-4%	?	-2%	0%	20%	-5%
O=C1c2cccc3c([N+](=O)[O-])ccc(c23)C(=O)N1Cc1cccnc1	12%	?	?	-4%	-16%	18µM*
Cc1ccc2oc(-c3cccc(NC(=O)Cc4cccs4)c3)nc2c1	9%	?	2%	-4%	3%	15µM*
CC(=O)N1CCN(C(=O)c2ccc3c(c2)OCCO3)CC1	4%	-2%	-1%	5%	-4%	-1%
CCC(C(=O)N1CCN(S(=O)(=O)c2ccc(F)cc2)CC1)c1ccccc1 (stereo unspecified)	-1%	?	6%	-1%	-3%	4%
CCOC(=O)C1CCCN(C(=O)c2cc3cc(Br)ccc3oc2=O)C1 (stereo unspecified)	-3%	13%	6.3µM*	3%	0%	5%
CCOC(=O)C1(Cc2ccccc2)CCCN(C(=O)c2cnn(CC)c2)C1 (stereo unspecified)	?	?	26%	-2%	?	-1%
CC(/C=N/NC(=O)c1cc(C(C)(C)C)[nH]n1)=C\c1ccccc1	-3%	-24%	2%	-2%	-1%	?
ClC(Cl)(Cl)c1nc2ccccc2n2nncc12	13%	?	13µM*	5%	-14%	?
Cc1ccc2c(c1)C(c1ccccc1)N(C(=O)CC(C)C)CC(=O)N2 (stereo unspecified)	-1%	9%	-5%	3.5µM*	-8%	-6%
Nc1nn2cc(-c3ccccc3)nc2c2ccccc12	5.2µM*	?	-2%	4%	?	2%
Cc1ccc(-c2nc3ccccc3[nH]2)cc1NC(=O)c1sc2cc(Cl)ccc2c1Cl	2%	?	-8%	-2%	19%	-2%
COc1ccc(NC(=O)c2sc3nc(C)cc(C)c3c2N)c(OC)c1	nt	nt	15µM*	nt	nt	?
COCCCNC(=S)N1CCN(c2nc(C)nc3sc4c(c23)CCCC4)CC1	-7%	21µM*	1%	-10%	4%	-3%
CCOC(=O)N1CCC(NC(=O)CCc2nc(-c3ccc(C)cc3)no2)CC1	-13%	13µM*	-3%	2%	0%	1%
CCOC(=O)CS(=O)(=O)c1nc(-c2ccc(F)cc2)cc(C(F)(F)F)n1	11%	?	21%	-1%	-39%	3.7µM*
COc1ccc(-c2[nH]ncc2CN2CCN(Cc3cccs3)CC2)cc1F	-11%	21µM*	4%	-2%	-2%	-2%
CCOc1ccc(C(=O)Nc2cnn(Cc3ccc(Cl)c(Cl)c3)c2)cc1	2%	-11%	3%	3%	0%	0.65µM*
Cc1ccc(C)c2[nH]c(=O)c(CN(CC3CCCO3)C(=O)NC3CCCCC3)cc12 (stereo unspecified)	-2%	8.2µM*	0%	-1%	1%	9%
COc1ccc(N(C)C(=O)CN(C)S(=O)(=O)c2ccc3c(c2)c(=O)n(C)c(=O)n3C)c(OC)c1	-4%	9%	4%	6%	3%	-3%
COc1ccc(/C=C2\CN(Cc3ccccc3)C/C(=C\c3ccc(OC)cc3)C2=O)cc1	-13%	?	nt	1%	4%	8.2µM*
COc1cccc(C2=CC(c3ccc(N(C)C)cc3)n3nnnc3N2)c1 (stereo unspecified)	-1%	17%	?	3%	?	16µM*
CC(/C=C/C=C(\C)C(=O)O[C@@H]1O[C@H](CO[C@@H]2O[C@H](CO)[C@@H](O)[C@H](O)[C@H]2O)[C@@H](O)[C@H](O)[C@H]1O)=C\C=C\C=C(C)\C=C\C=C(/C)C(=O)O[C@@H]1O[C@H](CO[C@@H]2O[C@H](CO)[C@@H](O)[C@H](O)[C@H]2O)[C@@H](O)[C@H](O)[C@H]1O	nt	nt	-3%	nt	nt	0%
CN(CCCC(=O)O)c1ccc(N=Nc2ccc([N+](=O)[O-])cc2)cc1	nt	nt	-27%	nt	nt	-8%
COc1ccc2c(c1OC)C(=O)OC2N1C(=O)CC[C@H]1C(=O)Nc1ccc(F)cc1F (stereo partly specified)	-3%	-15%	-1%	-9%	7%	-3%
SMILES	ELG1 genotox	ELG1 repair inh	SW480 rereplic	AT treatment	p53 reactivation	MCF10A rerep
O=C1C=C(c2ccccc2)CC(c2ccc(F)cc2)C1 (stereo unspecified)	nt	nt	-5%	nt	nt	5%
Cc1ccc(-c2c(C(=O)O)c3ccccc3[nH]c2=O)cc1	1%	5%	-14%	3%	5%	1%
Cc1cc(O)c(C(=O)Nc2cccc(Cl)c2)c(=O)n1C	10µM*	?	-11%	7%	-3%	-1%
Cc1ccc(NC(=O)C2CCN(S(C)(=O)=O)CC2)c(C)c1	0%	0%	-42%	-2%	?	4.1µM*
C=CCn1cc(C(=O)N2CCN(c3ccccc3)CC2)c(=O)c2cc(S(=O)(=O)N3CCCC3)ccc21	-1%	-1%	-12%	5%	5%	1%
CC1(C)Cc2c(sc(NC(=O)c3ccc4ncsc4c3)c2C(N)=O)C(C)(C)N1	16µM*	?	?	-4%	?	?
O=C(Nc1nc2c(s1)CN(Cc1ccccc1)CC2)c1cccc(S(=O)(=O)N2CCc3ccccc32)c1	-5%	-9%	16µM*	22%	-2%	10µM*
Cc1cccc2[nH]c3c(N4CC=C(c5ccc(F)cc5)CC4)ncnc3c12	-12%	12µM*	5%	-6%	0%	?
CC(=C/c1ccc(C(C)C)cc1)/C=N/NC(=O)c1ccncc1	1%	?	-4%	-1%	?	21µM*
CCOC(=O)/C(C#N)=C1/C=C(C)NC(c2ccccc2O)=N1	-12%	-28%	6%	10%	-21%	6.5µM*
COc1ccccc1N(C(=O)CNC(=O)c1ccco1)C(C(=O)NC1CCCCC1)c1ccncc1 (stereo unspecified)	0%	2%	3%	-12%	1%	3%
COc1ccc(-c2noc(CCC(=O)NCC3CCCO3)n2)cc1OC (stereo unspecified)	5%	24%	-3%	4%	-5%	-6%
COc1ccc(/C=N/NC(=O)c2ccc[nH]2)cc1	8.2µM*	?	13%	0%	?	3%
CCN(C(=O)COC(=O)CCC(=O)c1ccc(C)cc1)c1c(N)n(Cc2ccccc2)c(=O)[nH]c1=O	nt	nt	-7%	nt	nt	6%
